# Measured values from PubChem BioAssay AID449728 (The Scripps Research Institute Molecular Screening Center, 2010).
# Hit rate of the full screen: of about 330,000 compounds, about 900 (0.27%) were called active.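 How the source made its calls: active means inhibition above the campaign's mean inhibition across all tested compounds plus 3 SD (cut at about 9.9% in these data); inactive means the rest.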 Only a selection was taken, and actives are over-represented in it overall.
# Test: bacterial viability reduction in E. coli – absorbance, OD600, counter-screen for AddAB inhibitor project, primary screen (AID 449728);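 further: uninfected addAB+ strain grown without phage in ampicillin broth; 0% = DMSO wells and 100% = ciprofloxacin 0.95 µg/ml wells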
# Conditions: E. coli V3065 growth, 18 h, at 11.9 µM, hits give high values
row,SMILES,inhibition
1,COc1ccc(-c2ccc(CCC(=O)O)n2NC(=O)c2ccc(C(C)(C)C)cc2)cc1,2.02% (inactive)
2,CC[C@H](C)[C@@H](C(=O)N1CCNCC1)n1cc([C@@H](N)Cc2ccc(O)cc2)nn1,-1.2% (inactive)
3,COC(=O)c1cc(N2CCNCC2)nc2ccccc12,0.59% (inactive)
4,COC(=O)CSc1nc2c(c(C3CC=CCC3)c1C#N)CCC2 (centres undefined),0.17% (inactive)
5,CC(=O)NC12CC3CC(C1)CC(C(=O)N1CCN(S(=O)(=O)c4cccs4)CC1)(C3)C2,-1.77% (inactive)
6,O=C(NCCc1c[nH]c2ccccc12)c1cc2ccccc2oc1=O,0.17% (inactive)
7,O=C1c2ccccc2C(=O)N1CCC(O)C[N+](=O)[O-] (centres undefined),3.02% (inactive)
8,Cc1nnc(SCC2=C(C(=O)O)N3C(=O)C(NC(=O)Cn4nc(C)c(Cl)c4C)C3SC2)s1 (centres undefined),1.18% (inactive)
9,COc1ccc(C(=O)NCC(=O)N/N=C/c2ccc([N+](=O)[O-])o2)cc1OC,5.52% (inactive)
10,COc1ccc(NC(=O)CSc2nc(SC)ns2)c(OC)c1,-1.11% (inactive)
11,COc1ccc(C(=O)COC(=O)c2ccc3ccccc3n2)cc1,0.25% (inactive)
12,O=C(NCC1CCCO1)C(C(=O)c1ccccc1)n1cc(Cl)ccc1=O (centres undefined),96.6% (active)
13,Cc1ccc(C)c(OCCC(=O)OCC(=O)NC(=O)NCc2ccccc2)c1,0.73% (inactive)
14,COc1ccc(OCc2nnc3n2N=C(c2ccccc2)C(CC(=O)O)S3)cc1 (centres undefined),-0.43% (inactive)
15,O=C(NNC(=O)c1cc(S(=O)(=O)N2CCCCC2)ccc1Cl)c1ccccc1O,10.3% (active)
16,CC1CN(C(=S)Nc2ccccc2F)CC(C)O1 (centres undefined),0.45% (inactive)
17,CCCCCCNC(=O)CSc1nccn1Cc1ccccc1,-3.38% (inactive)
18,O=[N+]([O-])c1ccc(N=Cc2c(O)ccc3ccccc23)cc1,25% (active)
19,O=C(O)c1cccc(NC(=S)N/N=C/c2c[nH]c3ccccc23)c1,0.08% (inactive)
20,CCOc1ccccc1NC(=S)N1CCN(c2cccc(C)c2C)CC1,0.08% (inactive)
21,CC(C)[C@H](NC(=O)c1ccc(F)cc1)C(=O)OCC(=O)NC(=O)c1cccn1C,-1.29% (inactive)
22,O=C(CSc1ccc(-c2ccccc2)nn1)NCC1CCCO1 (centres undefined),0.59% (inactive)
23,O=C(CCC(=O)NNc1nc2ccccc2c2nc(-c3ccccc3)nn12)NCCCN1CCCC1=O,-1.57% (inactive)
24,CC(C)CC(=O)NC(=S)NNC(=O)c1cccc([N+](=O)[O-])c1,-7.21% (inactive)

row,SMILES,inhibition
1,Cc1ccc(C23CC4CC(CC(C(=O)NCC(=O)O)(C4)C2)C3)cc1,1% (inactive)
2,CCCCOC(=O)CCCc1ccc([N+](=O)[O-])cc1[N+](=O)[O-],0.76% (inactive)
3,C=CCn1c(SCC(N)=O)nnc1-c1cc2c(s1)CCC(CC)C2 (centres undefined),1.3% (inactive)
4,CCn1c(/C=C/c2ccc([N+](=O)[O-])o2)nc2ccccc2c1=O,21.6% (active)
5,CC(C)[C@@H]1COC(c2cccc(C3=N[C@H](C(C)C)CO3)c2)=N1,-0.25% (inactive)
6,O=C(CCCN1C(=O)CCC1=O)Nc1ccc(Cl)c(C(F)(F)F)c1,-1.92% (inactive)
7,O=C(CN1CCN(c2ccccn2)CC1)NC1CCCCC1,1.09% (inactive)
8,CCCCCC1CC(COc2ccccc2)OC1=O (centres undefined),-0.64% (inactive)
9,CCN(CC)c1ccc(NC(=O)CN2CCN(c3ccccn3)CC2)cc1,10.5% (active)
10,COc1ccccc1NC(=S)N1CCN(c2ccc(F)cc2)CC1,-1.81% (inactive)
11,O=C(NCc1cccs1)c1ccc2c(c1)ncn2C1CCCC1,-2.5% (inactive)
12,COC(=O)c1oc2ccc(Br)cc2c1NC(C)=O,1.03% (inactive)
13,COc1cc(C(=O)NC(=S)NCc2ccco2)cc(OC)c1OC,14.7% (active)
14,CCOc1ccccc1NC(=O)Cc1cccs1,1.04% (inactive)
15,Cc1ccc(-n2c(C)nnc2SCC(=O)NC2CC2)cc1,0.84% (inactive)
16,COc1ccc([C@H]2CC(=O)C=C(/C=C/c3ccccc3)C2)cc1,-0.71% (inactive)
17,COC(=O)C1=C(C)NC2=C(C(=O)c3ccccc32)C1c1ccc(-c2ccc(C(=O)O)cc2)o1 (centres undefined),1.44% (inactive)
18,COc1ccc2c(C(=O)c3ccc(C)cc3)n(CCC(N)=O)[n+]([O-])c2c1,-1.03% (inactive)
19,Cc1ccc(NC(=O)CN(C)C(=O)c2ccc(Br)o2)cc1,0.43% (inactive)
20,Cc1onc(NC(=O)c2ccc([N+](=O)[O-])o2)c1Br,6.74% (inactive)
21,CCOC(=O)c1ccc(NC(=O)CSc2nnc(COc3ccccc3OC)n2C)cc1,2.63% (inactive)
22,CN(Cc1ccco1)S(=O)(=O)c1nnc(NC(=O)c2ccccc2)s1,0% (inactive)
23,Nc1nonc1-n1nnc(C(=O)N/N=C/c2c[nH]c3ccccc23)c1-c1ccccc1,0% (inactive)
24,COc1ccc(NC(=O)c2ccccc2[N+](=O)[O-])cc1OC,-1.73% (inactive)

row,SMILES,inhibition
1,O=C(/C=C/c1ccc([N+](=O)[O-])o1)NNC(=O)c1ccc(F)cc1,97.9% (active)
2,COc1ccc(S(=O)(=O)N2CCOCC2)cc1NC(=O)CSc1ncnc2ccccc12,-2.21% (inactive)
3,COc1cc(NS(=O)(=O)c2ccc(NC(=O)c3ccc([N+](=O)[O-])cc3)cc2)ncn1,1.53% (inactive)
4,O=C(CC(O)(C(F)(F)F)C(F)(F)F)Nc1ccc(Cl)c(Cl)c1,17.7% (active)
5,CCN1/C(=C\c2ccc3ccccc3[n+]2CC)Sc2cc(C)ccc21,15% (active)
6,CC(=O)NC(=S)Nc1ccc(NC(=S)NC(=O)c2ccc([N+](=O)[O-])cc2)cc1,-0.16% (inactive)
7,CC(C)(C)NC(=O)COC(=O)c1cc(Br)ccc1Cl,-0.09% (inactive)
8,COC(=O)c1sc(SC)c(S(=O)(=O)C(C)C)c1N/N=C(\C#N)S(=O)(=O)c1ccccn1,-1.95% (inactive)
9,CCn1cc(/C=C2/SC(=S)NC2=O)c(C)n1,0% (inactive)
10,CC(=O)c1c(Nc2ccccc2)sc(C(=O)c2ccccc2)c1C,1.73% (inactive)
11,O=C(NNC(=O)C1CCCC1)c1ccc(F)cc1,-1.97% (inactive)
12,Cc1ccc(CN2CCC(N3CCC(C(=O)NCC4CCCO4)CC3)CC2)o1 (centres undefined),-1.01% (inactive)
13,COc1ccc(C)cc1N(CC(=O)NC(C)c1ccccc1)S(C)(=O)=O (centres undefined),0.84% (inactive)
14,Oc1ccc2ccccc2c1N=Nc1nccs1,13.9% (active)
15,CC(C)C(C(=O)NCc1ccco1)N(CC1CCCO1)C(=O)CNS(=O)(=O)c1ccc(F)cc1 (centres undefined),0.85% (inactive)
16,CCc1c(C)nc2ncnn2c1N1CCC(C(=O)NCc2ccc3c(c2)OCO3)CC1,-1.08% (inactive)
17,C=CCn1c(=O)c(C(=O)NCc2ccc3c(c2)OCO3)c(O)c2ccccc21,13.5% (active)
18,CCc1ccccc1NC(=O)CN(c1ccc(OC)cc1OC)S(=O)(=O)c1ccccc1[N+](=O)[O-],-0.37% (inactive)
19,O=C(O)CSc1nccc2ccccc12,-0.18% (inactive)
20,Cc1ccc(NC(=O)CCCNC(=O)c2ccc(Cl)cc2)cc1S(=O)(=O)N1CCOCC1,-1.94% (inactive)
21,Cc1cccc(NC(=O)Cn2cc(C(=O)c3ccco3)c3ccccc32)c1,16.6% (active)
22,COC(=O)c1ccc(COC(=O)c2cnccn2)cc1,-0.61% (inactive)
23,CC1CCN(C(=O)Cn2cc(C(=O)c3ccco3)c3ccccc32)CC1,-0.18% (inactive)
24,Cc1ccc(SCc2c(C(=O)N/N=C/c3cccnc3)nnn2-c2nonc2N)cc1,1.61% (inactive)

row,SMILES,inhibition
1,COc1c(N2CCN(C(=S)Nc3ccccc3F)C(C)C2)c(F)cc2c(=O)c(C(=O)O)cn(C3CC3)c12 (centres undefined),99% (active)
2,CCOC(=O)C1=C(C)N=C2c3ccccc3C(=O)C2C1c1ccc(Br)cc1 (centres undefined),0.42% (inactive)
3,COC(=O)N/N=C/c1cn(CCCOc2ccc(C)cc2)c2ccccc12,-2.32% (inactive)
4,CN(C)[C@@H]1C(=O)C(C(N)=O)=C(O)[C@@]2(O)C(=O)C3=C(O)c4c(O)ccc(Cl)c4[C@@H](O)[C@H]3C[C@@H]12,102% (active)
5,O=C1c2ccccc2C(=O)C1c1ccccc1F,1.08% (inactive)
6,CN(C)CCn1c2c(c(SCC(=O)NCc3ccccc3)nc1=O)CCC2,-1.35% (inactive)
7,Cc1cn(C2C=CC(CO)O2)c(=O)[nH]c1=O (centres undefined),8.77% (inactive)
8,C/C(N)=C(/C#N)C(=O)COC(=O)C1CCN(C(=O)c2ccc(Cl)cc2)CC1,-2.66% (inactive)
9,CCCCNC(=O)Nc1c(C)cc(SC#N)cc1C,2.5% (inactive)
10,CCn1c(=O)c(C(=O)NCc2ccc3c(c2)OCO3)c(O)c2ccccc21,0.18% (inactive)
11,O=C(Nc1ccc(Br)cn1)c1ccc([N+](=O)[O-])cc1Cl,2.77% (inactive)
12,O=C(NCc1ccncc1)C(=O)NCc1ccco1,-0.95% (inactive)
13,COc1ccc(CSc2nnnn2-c2ccc(O)cc2)cc1F,-0.34% (inactive)
14,CCCCN(CC)CCNC(=O)c1[nH]c(C)c(C(C)=O)c1C,-0.92% (inactive)
15,Cc1ccc(OC(=O)c2ccccc2C(=O)OCC(F)(F)C(F)F)cc1,0.25% (inactive)
16,O=C(CN1CCN(c2ccccn2)CC1)Nc1ccc(Br)cc1,2.27% (inactive)
17,CN(C)CCCn1c(SCc2ccc(Cl)cc2)nnc1-c1ccncc1,-1.29% (inactive)
18,Nc1nonc1-n1nnc(C(=O)N/N=C/c2cc(Br)ccc2O)c1CSC1=NCCS1,12.6% (active)
19,CC1(C)CC2CC(C)(CN2c2ncnc3ccc(Br)cc23)C1 (centres undefined),-0.09% (inactive)
20,CCOc1ccc(OCCSc2nc3ccccc3n2CC(=O)O)cc1,-0.94% (inactive)
21,C=CC1=C(C(=O)O)N2C(=O)[C@@H](NC(=O)/C(=N/OCC(=O)O)c3csc(N)n3)[C@H]2SC1,97.6% (active)
22,COC(=O)N/N=C/c1c[n+]([O-])c2ccccc2[n+]1[O-],93.8% (active)
